39 compounds from PubChem BioAssay AID720650 (Broad Institute, 2013) can be followed below.

Values without a mark were called inactive. Active and inactive are the calls of the source. How the calls were made is not given here.

This assay is described as follows: Biochemical counterscreen for C difficile toxins, absence of UDPG, inhibitor dose response (AID 720650). The note with it: series mostly up to 19.5 µM; activity change, negative = inhibition: at the top concentration.
As for `C[C@H](CO)N1C[C@H](C)[C@@H](CN(C)C(=O)Nc2ccc(C(F)(F)F)cc2)Oc2c(NS(=O)(=O)c3ccccc3)cccc2C1=O`, the AC50 (as a rule, the concentration giving half of the maximal activity seen) is greater than 39 µM.

On to `O=c1[nH]c(/C=C\c2ccc(O)cc2)nc(O)c1[N+](=O)[O-]`, for which the AC50 is 12.2 µM (active).

As for `CCOC(=O)c1cc([N+](=O)[O-])sc1N`, the “activity change, negative = inhibition” value is -0.818%.

On to `CNc1cncc(-c2ccc(O)cc2)n1`, for which the AC50 is 11.7 µM (active).

In the case of `O=C(C[C@H]1CC[C@@H]2[C@H](COC[C@@H](O)CN2C(=O)c2ccccn2)O1)NC1CCC1`, the “activity change, negative = inhibition” value was -8.48%.

As to `CC(=O)Nc1ccc(NC(=O)[C@@H]2CCCN2S(=O)(=O)c2ccc3c(c2)OCCO3)cc1`, the “activity change, negative = inhibition” value is 1.41%.

Turning to `O=C(Nc1ccncc1)c1ccc(-c2ccccc2)cc1`, the “activity change, negative = inhibition” value was -15.9%.

For the compound `O=C(O)c1c(C(=O)O)c(-c2ccc(Br)cc2)n2c1CSC2`, the “activity change, negative = inhibition” value is -10.2%.

On to `O=[N+]([O-])c1cc(Br)ccc1NS(=O)(=O)c1ccccc1`, for which the AC50 was greater than 39 µM.

As for `Cc1ccc(C(=O)OCC(=O)c2cc(C)n(CC3CCCO3)c2C)cc1` (centres undefined), the “activity change, negative = inhibition” value is 13.3%.

For `CC(C)(C)C(=O)C1=C(O)C(=O)N(c2ccccc2)C1c1ccccc1` (centres undefined), the AC50 is greater than 39 µM.

`Cc1ccc(C(=O)NC(=S)NNC(=O)CC#N)cc1`: the AC50 is 5.73 µM (active).

Take `O=C(Nc1ccc(O)cc1)c1ccc2c(c1)C(=O)N(Cc1ccco1)C2=O`: the AC50 was 9.58 µM (active).

In the case of `CC(=O)Nc1ccc(S(=O)(=O)Nc2nc3ccccc3nc2-n2ccc(=NC(=O)c3ccc(F)cc3)cc2)cc1`, the “activity change, negative = inhibition” value is 9.83%.

As to `Cc1nn(C2CC(O)C(O)C(CO)O2)c(=O)[nH]c1=O` (centres undefined), the “activity change, negative = inhibition” value was -11.3%.

Consider `Cc1cc(C)c2sc(NNC(=O)C3COc4ccccc4O3)nc2c1` (centres undefined), for which the AC50 is 0.645 µM (active).

With `COc1cc(/C=N/Nc2ccccn2)ccc1O`, the AC50 is greater than 39 µM.

Turning to `C=CCc1ccc(O)c(-c2ccc(O)c(CC=C)c2)c1`, the AC50 was greater than 39 µM.

As to `CC(=O)Nc1cccc2cc(O)ccc12`, the concentration at half-maximal activity (AC50) was 11.1 µM (active).

For `Cc1ccc(S(=O)(=O)Oc2cccc(/C=N/n3cnnc3)c2)cc1`, the AC50 was greater than 39 µM.

As for `CCNC(=O)C[C@H]1CC[C@@H]2[C@H](COc3ccc(NC(=O)c4ccc5c(c4)OCO5)cc3C(=O)N2C)O1`, the AC50 is greater than 42 µM.

Regarding `Cc1ccc(C(=O)Nc2ccc(N3CCCCC3)cc2)cc1`, the “activity change, negative = inhibition” value was -8.38%.

As for `O=C(CCn1cnc2ccccc21)N/N=C/c1ccc(O)cc1`, the AC50 was 12.2 µM (active).

Consider `Cc1ccc(CNCCCn2cnc(C(=O)Nc3ccc(C)c(C)c3)n2)o1`, for which the “activity change, negative = inhibition” value was 3.86%.

For `CN(C)c1ccc(C(=O)OCC#CCSc2nnc(-c3cccc4ccccc34)o2)cc1`, the “activity change, negative = inhibition” value was -7.71%.

As to `C/C(=N\NC(=O)CSc1nc2ccccc2c(=O)n1-c1ccccc1C)c1cccs1`, the “activity change, negative = inhibition” value was -1.74%.

`COc1ccccc1C1=NNC(=NCc2ccccc2)SC1`: the AC50 was greater than 39 µM.

For the compound `COc1ccc(Cl)cc1NC(=O)Cn1c(NCCO)nc2ccccc21`, the “activity change, negative = inhibition” value was -8.47%.

Consider `O=c1[nH]nc(-c2cc(-c3ccccc3)nc3ccccc23)o1`, for which the “activity change, negative = inhibition” value was -13.7%.

In the case of `Cc1ccc(C(=O)NCCn2cc(SCC(=O)Nc3cc(C)on3)c3ccccc32)cc1`, the “activity change, negative = inhibition” value is -12.2%.

For the compound `COc1ccc(/C=C/c2onc(C)c2S(=O)(=O)N2CCC(C(=O)N3CCCCCC3)CC2)cc1`, the “activity change, negative = inhibition” value was 6.66%.

As to `Cc1nn2cc(-c3cccc(Cl)c3)cnc2c1Br`, the “activity change, negative = inhibition” value was -5.76%.

Take `CN(c1ccccc1)S(=O)(=O)c1cccc(C(=O)NCCc2ccc(O)c(O)c2)c1`: the “activity change, negative = inhibition” value is 1.79%.

Take `Cc1cc(SCC(=O)N/N=C/c2ccco2)nc2ccccc12`: the AC50 is greater than 39 µM.

In the case of `Nc1ccc2c(c1)Nc1ccccc1CC2`, the AC50 is 9.36 µM (active).

As to `CC1C(=O)C(C)C(c2ccc([N+](=O)[O-])cc2)NC1c1ccc([N+](=O)[O-])cc1` (centres undefined), the “activity change, negative = inhibition” value is -6.78%.

`CC(C)(C)N1C(=O)c2ccc(C(=O)Nc3ccc(O)cc3)cc2C1=O`: the AC50 was 8.25 µM (active).

Take `CN1CCN(/N=C/c2c[nH]c3ccccc23)CC1`: the AC50 was greater than 39 µM.

As to `O=C(Nc1cc(S(=O)(=O)N2CCOCC2)ccc1N1CCOCC1)c1ccccc1Cl`, the AC50 is greater than 39 µM.
